From PubChem BioAssay (Tox21) come the findings set out here.

Assay [1] has as its target Aryl hydrocarbon receptor (Homo sapiens) (UniProt P35869). The assay is described as follows: qHTS assay to identify small molecule that activate the aryl hydrocarbon receptor (AhR) signaling pathway (AID 743085).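 For activation: HG2L7.5c1 human HepG2 liver cells with stably integrated DRE-driven firefly reporter; series mostly up to about 70 µM.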 Note: nearly all actives have a fitted effect of over 15% in size. Note: potency is the fitted concentration of half-maximal effect. Put shortly:
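Luminescence (ONE-Glo) from a dioxin-responsive-element luciferase reporter in HG2L7.5c1 HepG2 cells after 24 hr compound exposure at 37C; viability measured by CellTiter-Fluor fluorescence beforehand.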
Background: In qHTS, concentration-response curves come from the screen itself.

For assay [2], the target named is Peroxisome proliferator-activated receptor gamma (Homo sapiens) (UniProt P37231). Description: qHTS assay to identify small molecule agonists of the peroxisome proliferator-activated receptor gamma (PPARg) signaling pathway (AID 743094; active = well fitted activation curve with a large enough effect in the signal ratio in the repeat runs, not every such curve was filed as active; the % refers to the signal ratio). The method, boiled down: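 GeneBLAzer PPARg UAS-bla HEK293H cells carrying a stably integrated beta-lactamase reporter were pre-incubated 5 h at 37C, then exposed to compounds in DMSO for 17 h at 37C; LiveBLAzer B/G FRET substrate was added for 1 h at room temperature and fluorescence read.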

Assay [3] can be described thus: qHTS assay to identify small molecule antagonists of the peroxisome proliferator-activated receptor gamma (PPARg) signaling pathway - cell viability counter screen (AID 743194). Note: nearly all actives have a fitted effect of over 55% in size. Conditions: Potency: co-treated with 50 nM rosiglitazone. The method, boiled down: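 Viability was measured as CellTiter-Glo luminescence in GeneBLAzer PPARg UAS-bla HEK293H cells. These cells had been exposed 17 h at 37 C to compounds together with rosiglitazone at 50 nM final, with the beta-lactamase readout taken in the same wells.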

Assay [4] can be described thus: qHTS assay for small molecule agonists of the antioxidant response element (ARE) signaling pathway (AID 743202; active = well fitted activation curve with a large enough effect in the signal ratio in the repeat runs, not every such curve was filed as active; the % refers to the signal ratio). Put shortly: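 An ARE-responsive beta-lactamase gene stably integrated in HepG2 cells serves as reporter. After 5 h plating and 16 h compound incubation at 37 C, fluorescence of the B/G FRET substrate was measured.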
Assay [5] in a line: qHTS assay for small molecule agonists of the antioxidant response element (ARE) signaling pathway - cell viability counter screen (AID 743203; calls by dose curve; note: nearly all actives have a fitted effect of over 55% in size). Put shortly: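 CellSensor ARE-bla HepG2 cells, 2,000 per well, rested 5 hrs at 37C/5% CO2, then exposed to compound in DMSO for 16 hrs; viability read as CellTiter-Glo luminescence after 30 min at room temperature, in the reporter wells.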

Assay [6] can be described thus: qHTS assay for small molecule activators of the heat shock response signaling pathway - cell viability counter screen (AID 743209). Note: nearly all actives have a fitted effect of over 50% in size. The method, boiled down: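 CellSensor HSE-bla HeLa cells, plated overnight at 37 C/5% CO2, were exposed to compounds in DMSO for 5 h at 37 C. Viability was then read in the same wells by CellTiter-Glo luminescence after 30 min at room temperature.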

The nature of assay [7]: qHTS assay for small molecule activators of the heat shock response signaling pathway (AID 743210; active = well fitted activation curve with a large enough effect in the signal ratio in the repeat runs, with a control signal flat, not every such curve was filed as active; the % refers to the signal ratio;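 note: HeLa cells with beta-lactamase reporter driven by heat shock elements; series mostly up to about 63 µM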). The method, boiled down: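 In HSE-bla HeLa cells, 5 h compound incubation (37 C) precedes addition of LiveBLAzer B/G substrate; after 2.5 h at room temperature, fluorescence intensity indicates reporter induction.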
The nature of assay [8]: qHTS assay to identify small molecule agonists of the peroxisome proliferator-activated receptor delta (PPARd) signaling pathway - cell viability counter screen (AID 743211). Note: nearly all actives have a fitted effect of over 55% in size. The method, boiled down:
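Viability was measured as CellTiter-Glo luminescence (30 min, room temperature) in the same wells as the beta-lactamase readout. GeneBLAzer PPARd UAS-bla HEK293H cells received compound after 5 h plating and were incubated 17 h at 37 C.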

For assay [9], the target named is Bile acid receptor (Homo sapiens) (UniProt Q96RI1). Description: qHTS assay to identify small molecule antagonists of the farnesoid-X-receptor (FXR) signaling pathway (AID 743217; active = well fitted inhibition curve with a large enough effect in the signal ratio in the repeat runs, not every such curve was filed as active; the % refers to the signal ratio). Put shortly:
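FXR-UAS-bla HEK 293T cells pre-incubated 5 h at 37 °C, then exposed to compounds with chenodeoxycholic acid (50 uM final) for 16 h at 37 °C. Beta-lactamase reporter read by LiveBLAzer B/G FRET substrate fluorescence after 2 h at room temperature.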

The nature of assay [10]: qHTS assay to identify small molecule antagonists of the farnesoid-X-receptor (FXR) signaling pathway - cell viability counter screen (AID 743221; active = well fitted cell-killing curve with a large enough effect in the repeat runs, not every such curve was filed as active; note: nearly all actives have a fitted effect of over 50% in size). Put shortly: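 Cytotoxicity counter screen run in the FXR-bla reporter wells: HEK 293T cells exposed to compound with 50 uM (final) chenodeoxycholic acid for 16 h, 37 C, then viability measured by CellTiter-Glo luminescence after 30 min, room temperature.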

Assay [11] has as its target Peroxisome proliferator-activated receptor gamma (Homo sapiens) (UniProt P37231). The assay is described as follows: qHTS assay to identify small molecule antagonists of the peroxisome proliferator-activated receptor gamma (PPARg) signaling pathway (AID 743191; calls by dose curve; note: series mostly up to about 63 µM; nearly all actives have a fitted effect of over 30% in size). Put shortly:
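Beta-lactamase reporter under UAS control in HEK293H PPARg-bla cells; compound treatment 17 h at 37C. Read-out: fluorescence intensity after 1 h room-temperature incubation with LiveBLAzer B/G FRET substrate.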

Assay [12] deals with Peroxisome proliferator-activated receptor delta (Homo sapiens) (UniProt Q03181). The assay is described as follows: qHTS assay to identify small molecule agonists of the peroxisome proliferator-activated receptor delta (PPARd) signaling pathway (AID 743212; calls by dose curve). Put shortly:
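HEK293H UAS-bla reporter cells, human PPARd system; compounds delivered in DMSO after 5 h plating, then at 37 C. Beta-lactamase FRET read, 2 h RT substrate step.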

A short description of assay [13]: qHTS assay to identify small molecule agonists of the farnesoid-X-receptor (FXR) signaling pathway - cell viability counter screen (AID 743218). Note: nearly all actives have a fitted effect of over 45% in size. Put shortly:
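FXR-UAS-bla HEK 293T cells, plated 5 h at 37 C, were exposed to compounds for 16 h at 37 C. CellTiter-Glo was then added to the same wells as the bla readout; luminescence read after 30 min at room temperature.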

For assay [14], the target named is Vitamin D3 receptor (Homo sapiens) (UniProt P11473). Description: qHTS assay to identify small molecule agonists of the vitamin D receptor (VDR) signaling pathway (AID 743222; calls by dose curve). Put shortly:
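VDR-bla cells were plated 4 h at 37C/5% CO2, then exposed to compounds in DMSO for 16 h. After LiveBLAzer B/G FRET substrate addition and 2 h at room temperature, beta-lactamase reporter fluorescence was read.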

For assay [15] the target is unchanged. The assay is described as follows: qHTS assay to identify small molecule antagonists of the vitamin D receptor (VDR) signaling pathway (AID 743223; active = well fitted inhibition curve with a large enough effect in the signal ratio in the repeat runs, not every such curve was filed as active; the % refers to the signal ratio). Put shortly: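 Antagonist mode: compound added to VDR-bla cells alongside agonist 1alpha,25-dihydroxyvitamin D3 (3 nM final), incubation 16 h at 37C. Read-out is LiveBLAzer FRET fluorescence, 2 h at room temperature.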

Assay [16] in a line: qHTS assay to identify small molecule antagonists of the peroxisome proliferator-activated receptor delta (PPARd) signaling pathway - cell viability counter screen (AID 743213). Note: nearly all actives have a fitted effect of over 50% in size. Put shortly: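 HEK293H cells with the PPARd UAS-bla reporter, co-treated 17 h at 37 C with compounds and L165041 (300 nM final), were lysed with CellTiter-Glo. Luminescence indicated viable cell content.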

The target in assay [17] is Peroxisome proliferator-activated receptor delta (Homo sapiens) (UniProt Q03181). Description: qHTS assay to identify small molecule antagonists of the peroxisome proliferator-activated receptor delta (PPARd) signaling pathway (AID 743215; active = well fitted inhibition curve with a large enough effect in the signal ratio in the repeat runs, not every such curve was filed as active; the % refers to the signal ratio;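 note: cells stimulated with agonist L165041 at 300 nM final during compound exposure; series mostly up to about 62 µM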). Put shortly: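 PPARd UAS-bla HEK293H cells were pre-incubated 5 h at 37 C, then given test compounds in DMSO plus agonist L165041 (300 nM final). After 17 h at 37 C, beta-lactamase FRET substrate was added; fluorescence read after 2 h at room temperature.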

A short description of assay [18]: qHTS assay to identify small molecule agonists of the vitamin D receptor (VDR) signaling pathway - cell viability counter screen (AID 743224). Note: series mostly up to about 63 µM; nearly all actives have a fitted effect of over 50% in size. Put shortly:
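VDR-bla cells were preincubated 4 h at 37C/5% CO2, then exposed to compounds for 16 h. After the 2 h room-temperature bla FRET read, CellTiter-Glo was added to the same wells and luminescence read after 30 min.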

The nature of assay [19]: qHTS assay to identify small molecule that activate the aryl hydrocarbon receptor (AhR) signaling pathway - cell viability counter screen (AID 743086).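 Note: HepG2 liver cells carrying the AhR DRE luciferase reporter; series mostly up to about 70 µM; nearly all actives have a fitted effect of over 45% in size.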 Put shortly:
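Cytotoxicity counter screen: CellTiter-Fluor signal (30 min, 37 C) in 4000 HepG2 cells/well carrying the DRE-luciferase reporter, following 24 h compound exposure at 37 C.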

Assay [20] concerns the target Bile acid receptor (Homo sapiens) (UniProt Q96RI1). Description: qHTS assay to identify small molecule agonists of the farnesoid-X-receptor (FXR) signaling pathway (AID 743220; active = well fitted activation curve with a large enough effect in the signal ratio in the repeat runs, not every such curve was filed as active; the % refers to the signal ratio). Put shortly: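 Beta-lactamase reporter under UAS control in GeneBLAzer FXR HEK 293T cells (5000/well) measured with LiveBLAzer FRET substrate after 2 h at room temperature. Compound exposure lasted 16 h at 37C.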

Inconclusive results are not listed. Active and inactive are the calls of the source. Unless noted, calls come from the whole dose curve; as a rule, active = well fitted curve in the direction sought with a large enough effect in the repeat runs; inconclusive = weak or mixed curves; inactive = no such curve, though single readings can be large; an effect the other way counts as inactive or inconclusive.

Vitamin D3 receptor (Homo sapiens), sequence (P11473 whole entry, looked up): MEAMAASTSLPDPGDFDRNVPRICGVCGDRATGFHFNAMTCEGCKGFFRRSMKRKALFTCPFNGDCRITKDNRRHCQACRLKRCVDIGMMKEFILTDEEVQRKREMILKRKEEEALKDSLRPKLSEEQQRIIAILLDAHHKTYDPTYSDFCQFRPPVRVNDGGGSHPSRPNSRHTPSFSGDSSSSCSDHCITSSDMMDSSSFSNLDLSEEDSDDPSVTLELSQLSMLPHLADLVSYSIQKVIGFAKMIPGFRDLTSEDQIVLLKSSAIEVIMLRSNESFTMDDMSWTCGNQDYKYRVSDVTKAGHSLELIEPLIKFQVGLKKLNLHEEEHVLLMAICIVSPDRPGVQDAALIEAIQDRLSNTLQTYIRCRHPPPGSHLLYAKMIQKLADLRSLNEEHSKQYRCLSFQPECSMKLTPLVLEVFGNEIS
Peroxisome proliferator-activated receptor delta (Homo sapiens), sequence (Q03181 whole entry, looked up): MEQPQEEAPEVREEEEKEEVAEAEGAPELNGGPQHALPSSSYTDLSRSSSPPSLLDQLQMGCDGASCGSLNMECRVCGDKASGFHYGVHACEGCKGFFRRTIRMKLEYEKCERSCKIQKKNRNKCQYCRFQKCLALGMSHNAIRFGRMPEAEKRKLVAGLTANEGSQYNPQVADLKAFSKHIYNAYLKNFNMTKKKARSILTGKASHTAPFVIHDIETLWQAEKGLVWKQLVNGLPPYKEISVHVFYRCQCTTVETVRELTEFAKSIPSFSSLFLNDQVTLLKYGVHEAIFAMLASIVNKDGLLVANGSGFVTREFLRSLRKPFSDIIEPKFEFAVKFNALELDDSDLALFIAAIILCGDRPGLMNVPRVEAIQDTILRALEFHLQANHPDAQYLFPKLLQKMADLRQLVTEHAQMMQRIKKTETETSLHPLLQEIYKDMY
Peroxisome proliferator-activated receptor gamma (Homo sapiens), sequence (P37231 whole entry, looked up): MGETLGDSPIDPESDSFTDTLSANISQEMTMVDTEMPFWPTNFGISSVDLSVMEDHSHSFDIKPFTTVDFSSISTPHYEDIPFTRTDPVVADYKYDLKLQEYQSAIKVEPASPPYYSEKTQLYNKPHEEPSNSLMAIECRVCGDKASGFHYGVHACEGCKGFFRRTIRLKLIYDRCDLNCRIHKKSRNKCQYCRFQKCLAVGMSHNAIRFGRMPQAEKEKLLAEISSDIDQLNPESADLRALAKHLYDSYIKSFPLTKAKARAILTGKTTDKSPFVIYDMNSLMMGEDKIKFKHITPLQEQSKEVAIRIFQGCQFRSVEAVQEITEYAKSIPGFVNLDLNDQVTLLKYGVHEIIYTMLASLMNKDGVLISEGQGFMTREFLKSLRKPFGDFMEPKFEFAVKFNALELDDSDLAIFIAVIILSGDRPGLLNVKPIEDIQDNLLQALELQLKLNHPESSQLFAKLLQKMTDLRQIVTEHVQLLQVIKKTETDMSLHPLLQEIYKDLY
Bile acid receptor (Homo sapiens), sequence (Q96RI1 whole entry, looked up): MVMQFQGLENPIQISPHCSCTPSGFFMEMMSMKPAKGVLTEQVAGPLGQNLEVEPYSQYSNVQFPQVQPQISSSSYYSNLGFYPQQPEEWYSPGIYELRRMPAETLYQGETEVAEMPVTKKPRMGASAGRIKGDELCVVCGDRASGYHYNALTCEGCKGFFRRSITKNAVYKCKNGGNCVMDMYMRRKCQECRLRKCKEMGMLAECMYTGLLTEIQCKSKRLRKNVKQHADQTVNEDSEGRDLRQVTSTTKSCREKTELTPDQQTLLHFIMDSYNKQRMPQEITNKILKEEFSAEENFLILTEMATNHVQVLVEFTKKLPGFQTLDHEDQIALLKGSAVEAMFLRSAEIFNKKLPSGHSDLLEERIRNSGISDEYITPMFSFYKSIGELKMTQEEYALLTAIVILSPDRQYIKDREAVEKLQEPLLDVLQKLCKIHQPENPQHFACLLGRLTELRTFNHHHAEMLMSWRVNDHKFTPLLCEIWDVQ
Aryl hydrocarbon receptor (Homo sapiens), sequence (P35869 whole entry, looked up): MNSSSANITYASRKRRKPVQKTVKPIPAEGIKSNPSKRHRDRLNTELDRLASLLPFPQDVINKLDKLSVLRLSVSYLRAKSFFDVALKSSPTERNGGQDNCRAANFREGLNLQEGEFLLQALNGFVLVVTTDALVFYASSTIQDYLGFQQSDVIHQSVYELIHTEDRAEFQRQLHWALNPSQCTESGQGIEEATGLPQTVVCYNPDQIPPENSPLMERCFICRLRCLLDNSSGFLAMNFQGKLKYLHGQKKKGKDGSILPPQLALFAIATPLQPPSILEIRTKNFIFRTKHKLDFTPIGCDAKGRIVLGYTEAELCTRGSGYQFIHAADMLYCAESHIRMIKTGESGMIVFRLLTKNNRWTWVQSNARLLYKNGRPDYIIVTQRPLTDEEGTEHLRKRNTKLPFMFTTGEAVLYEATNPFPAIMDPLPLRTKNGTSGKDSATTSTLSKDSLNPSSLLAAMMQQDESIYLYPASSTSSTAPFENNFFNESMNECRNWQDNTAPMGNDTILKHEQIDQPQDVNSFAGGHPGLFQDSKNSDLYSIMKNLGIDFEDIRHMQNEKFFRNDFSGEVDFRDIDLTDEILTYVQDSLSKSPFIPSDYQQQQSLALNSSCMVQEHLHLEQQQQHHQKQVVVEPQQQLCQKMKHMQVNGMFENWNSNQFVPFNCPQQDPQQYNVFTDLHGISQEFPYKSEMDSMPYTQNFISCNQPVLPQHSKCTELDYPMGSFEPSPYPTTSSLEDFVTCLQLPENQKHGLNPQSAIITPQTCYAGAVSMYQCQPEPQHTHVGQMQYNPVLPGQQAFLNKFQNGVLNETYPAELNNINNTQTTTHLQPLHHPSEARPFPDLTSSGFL

`CC(C)CP(=S)(S)CC(C)C`: the Potency result in assay [1], in assay [3], in assay [4], in assay [5], in assay [6] and in [8] was “inactive” in each case. In assay [9], the Potency result was “inactive”. In addition, the outcome in assay [2], in assay [7] and in assay [10] was inactive.
Take `CCOP(=S)(Oc1cnc(C(C)(C)C)nc1)OC(C)C` (stereo unspecified): the Potency in assay [1] is 54.5 µM (active). The compound was classed as inactive in assay [2], in [12], in assay [10], in assay [14] and in assay [15]. Further, the Potency result in [11], in [6] and in assay [13] was “inactive” in each case.
Turning to `COc1cc(OC)nc(NC(=O)NS(=O)(=O)c2ncccc2C(=O)N(C)C)n1`, the Potency entry in assay [1], in [11], in assay [3], in assay [5], in [6] and in assay [8] was “inactive” throughout. Also, the Potency entry in assay [13] and in [18] was “inactive” in each case. The compound was called inactive in assay [2], in assay [7], in assay [12], in assay [16], in assay [17] and in assay [10]. Besides, the result in assay [14] and in [15] was inactive.
In the case of `NC(=O)O`, the Potency result in assay [1], in assay [4], in assay [5], in assay [6], in assay [8] and in assay [13] was “inactive” in each case. In addition, the Potency entry in assay [18] was “inactive”. For the same compound, the outcome in [19], in [7], in assay [12], in assay [16], in assay [17] and in assay [10] was inactive. Further, in assay [15], the compound was classed as inactive.
Consider `N#Cc1c(Cl)cccc1Cl`, for which the Potency result in assay [1], in assay [11], in assay [4], in assay [6], in assay [8] and in assay [18] was “inactive” each time. Besides, the compound was classed as inactive in [2], in assay [7], in assay [16], in [17] and in assay [10].
With `Nc1n[nH]c(N)n1`, the Potency entry in [1], in [11], in assay [3], in assay [4], in assay [6] and in assay [8] was “inactive” in each case. Also, the Potency result in [9], in [13] and in assay [18] was “inactive” each time. The compound was classed as inactive in assay [2], in assay [7], in assay [12], in assay [16], in [20] and in [10]. Moreover, in assay [15], the outcome was inactive.
In the case of `CCOC(=O)C1(c2ccccc2)CCN(CCc2ccc(N)cc2)CC1`, the Potency result in assay [3], in assay [4], in assay [5], in assay [6], in assay [8] and in assay [13] was “inactive” throughout. In addition, the Potency result in [18] is “inactive”. In addition, the result in assay [7], in assay [12], in assay [17], in assay [10], in [14] and in [15] was inactive.
Turning to `COP(=S)(OC)Oc1ccc(S(N)(=O)=O)cc1`, the compound was classed as inactive in [2], in assay [7], in [16], in assay [17], in [20] and in assay [10]. For the same compound, the result in [14] and in assay [15] was inactive. The Potency result in assay [11], in assay [3], in assay [4], in assay [5], in assay [6] and in assay [8] was “inactive” throughout. In addition, the Potency result in [9], in assay [13] and in assay [18] was “inactive” each time.
